Data on 40 molecules can be found in PubChem BioAssay AID1571 (National Center for Advancing Translational Sciences (NCATS), 2009).

Inconclusive results are not listed. Entries that show only a call come without a potency. Values without a mark were called inactive. Active and inactive are the calls of the source. Calls follow the shape of the dose curve; as a rule, active = well fitted curve in the direction sought with a large enough effect; inconclusive = small, poorly fitted or top-dose-only effect, or effect the other way; inactive = flat fitted curve, though single readings scatter.

This assay can be described thus: Total Fluorescence Confirmation Counterscreen for Inhibitors of the Interaction of Thyroid Hormone Receptor and Steroid Receptor Coregulator 2, Fluorescein Fluoroprobe. Conditions: TRbeta/SRC2-fluorescein mix, total fluorescence interference; series mostly up to 92.2 µM. An excerpt: NIH Molecular Libraries Probe Production Network [MLPCN] NIH Chemical Genomics Center [NCGC] MLPCN Grant: DK058080 Assay Provider: R. Kip Guy, St. Jude Children's Research Hospital NCGC Assay Overview: Thyroid receptor (TR) regulates many homeostatic processes including basal metabolism, cardiovascular function, body weight, and lipid trafficking. TR modulators are potential therapeutics for obesity and hyperlipidemias but current thyroid analogs have undesirable side effects, particularly cardiac stimulation. To identify inhibitors that specifically prevent the interaction of TR with the steroid receptor coregulator 2 (SRC2), a fluorescence polarization assay was screened (Arnold et al., 2006). This assay detects interaction of the ligand-binding domain of human TRbeta with a fluorescein labeled SRC2 peptide, corresponding to a 20 amino acid region of the nuclear receptor interaction domain. Total fluorescence (555 nm excitation and 632 nm emission) was measured to identify potential fluorescent and light absorbing compounds. Such compounds may be artifacts that interfere with the fluorescence polarization assay. This assay is a confirmation assay for AID 1479. Arnold, L. A.; Estebanez-Perpina, E.; Togashi, M.; Shelat, A.; Ocasio, C. A.; McReynolds, A. C.; Nguyen, P.; Baxter, J. D.; Fletterick, R. J.; Webb, P.; Guy, R. K. A high-throughput screening method to identify small molecule inhibitors of thyroid hormone receptor coactivator binding. Sci STKE 2006, p 13.
NCGC Assay Protocol Summary: For screening, 5 uL/well 0.6 uM TRbeta and 20 nM SRC2 Fluorescein in protein buffer (20mM Tris hydrochloride, 100mM NaCl, 10% glycerol, 1mM EDTA, 0.01% NP-40, 1mM DTT, 1uM T3 and 5% DMSO) was dispensed into black solid 1536-well plates (Grenier) using a solenoid-based dispenser. Following transfer of 23 nL compound or DMSO vehicle by a pin tool, the plates were centrifuged 15 s at 1000 RPM and incubated 5 hr at ambient temperature. The plates were read by an Envision (Perkin Elmer) to detect fluorescence polarization of SRC2 Fluorescein (480 nm excitation and 535 nm emission). Data were normalized to unbound (all components except TRbeta) and bound SRC2 Fluorescein controls. Total fluorescence (TF) was calculated as follows: TF = S + 2P where S and P are fluorescence readings in the parallel and perpendicular channels, respectively. In this assay, we provide % activity data for each concentration as well as potencies for the active compounds.
For orientation: Counterscreens check selectivity or assay interference.
As to `Nc1cnccc1C(=O)O`, the Potency entry is “inactive”.

With `CCOC(=O)c1cnc2nc(NCc3ccc(OC)c(OC)c3)[nH]n2c1=O`, the Potency entry is “inactive”. Still for that read-out and setting: the result for `O=C(/C=C/c1ccco1)NC(=S)Nc1cc(C(F)(F)F)ccc1N1CCOCC1` reads “inactive”; that for `Nc1c(C(=O)NCc2ccco2)c2nc3ccccc3nc2n1CCc1ccccc1`, “inactive”; that for `CC1=NN(Cc2ccccc2)C(=O)C1`, “inactive”. The same measure, in the same setting: the result for `COc1ccccc1Nc1cc2ccccc2c(=O)[nH]1` reads 44.7 µM [fluorescent] (active).

As for `CN(CCO)c1nc(N)c2c(N)nc3c(c2c1C#N)CC(=O)N3C1CCCC1`, the total fluorescence change, positive = fluorescent was 13.6% [at 11.6 µM]. The same measure, in the same setting: the result for `O=C(O)/C=C/C(=O)Nc1ccc(OC(F)(F)F)cc1Br` reads 17.7% [at 0.0112 µM]. Take `COc1cc(NC(C)CCCN)c2ncccc2c1` (stereo not given): the Potency result is “inactive”.

For `COc1ccc(C(=O)Oc2ccc(C(c3c(C)[nH][nH]c3=O)c3c(C)[nH][nH]c3=O)cc2OC)cc1`, the Potency entry is “inactive”.

`COc1ccc2ccc3c(c2c1)N=CC1(O3)N(C)c2ccccc2C1(C)C` (stereo not given): the total fluorescence change, positive = fluorescent is -5.71% [at 0.0112 µM]. Turning to `CCSc1ncc(Cl)c(C(=O)Nc2nc3ccc(OC)cc3s2)n1`, the Potency entry was “inactive”. For the molecule `C/C(=C\C(=O)c1ccccc1)Nc1ccc(O)cc1`, the total fluorescence change, positive = fluorescent was 10.3% [at 11.6 µM]. Turning to `CCOc1cc(C(c2c(C)[nH][nH]c2=O)c2c(C)[nH][nH]c2=O)ccc1OS(=O)(=O)c1ccc(C)cc1`, the Potency entry is “inactive”.

As to `COn1c2c(c3c4nonc4ccc31)CCCC2`, the Potency entry is “inactive”.

Regarding `COc1cc(/C=C(\C#N)C(=O)NCC2CCCO2)ccc1OCCC(C)C` (stereo not given), the Potency result is “inactive”.

As for `COc1cc(C(c2c(C)[nH][nH]c2=O)c2c(C)[nH][nH]c2=O)ccc1OC(=O)c1ccccc1OC`, the Potency entry was “inactive”. The same measure, in the same setting: the result for `O=c1[nH]c(Nc2ccccc2)cc2ccccc12` reads 35.5 µM [fluorescent] (active); that for `CC(=O)NC1N=C(C)N(c2ccccc2)C1=O` (stereo not given), “inactive”.

In the case of `O=C(O)[C@H]1CN(CCCP(=O)(O)O)CCN1`, the Potency entry was “inactive”. Still for that read-out and setting: the result for `CCc1ccc2c(c1)c1nc(C)sc1n2CC` reads “inactive”; that for `C=CCNC(=O)/C(C#N)=C\c1cc(Cl)c(OCC)c(OC)c1`, “inactive”. Same read-out and setting: the result for `Cc1c(C#N)c(O)n(CCO)c(=O)c1N=Nc1ccc2c(c1)COC2=O` reads “inactive”.

Regarding `CC(NC(=O)Nc1ccc(O)cc1)(C(F)(F)F)C(F)(F)F`, the total fluorescence change, positive = fluorescent is 8.06% [at 11.6 µM]. The same measure, in the same setting: the result for `O=C1CNC(=S)N1c1nc(-c2ccccc2)cs1` reads 7.24% [at 0.0112 µM]; that for `CCN(CC)S(=O)(=O)c1cccc(N=NC2=C(O)CCCC2=O)c1`, 7.56% [at 0.0112 µM].

Regarding `O=C(NNc1cc(N2CCOCC2)nc(N2CCOCC2)n1)c1ccc(Cl)c(Cl)c1`, the Potency entry is “inactive”. `CN(C(=S)Nc1cccnc1)c1ccc(O)cc1`: the Potency result is “inactive”. Take `CS(=O)(=O)c1ccc(C(=O)OCC(=O)NC(=O)C2CCCCC2)cc1[N+](=O)[O-]`: the total fluorescence change, positive = fluorescent is 3.5% [at 0.0112 µM]. Take `O=C1CCCC(O)=C1N=Nc1cccc(S(=O)(=O)N2CCOCC2)c1`: the Potency entry was “inactive”. On the same count and under the same terms, the result for `CCCc1nc2c(=O)n(C)c(=O)nc-2n(C)n1` reads “inactive”; that for `N#Cc1c(NC(=O)c2ccccc2Cl)n(Cc2ccccc2)c2nc3ccccc3nc12`, “inactive”; that for `CC1(C)CC(=O)C(N=Nc2cccc(S(=O)(=O)N3CCOCC3)c2)=C(O)C1`, “inactive”.

For the molecule `Cn1c(NNC(=O)c2c(F)cccc2F)cc(=O)n(C)c1=O`, the Potency entry is “inactive”. The same measure, in the same setting: the value for `Cn1cc[nH]c1=S` was “inactive”.

For the molecule `CCCCCCN=CC1=C(O)CC(C)(C)CC1=O`, the total fluorescence change, positive = fluorescent was -5.99% [at 0.0112 µM]. For `Cc1cc2c(NC(=O)Nc3ccccc3)cccc2nn1`, the total fluorescence change, positive = fluorescent is 9.99% [at 0.0112 µM].

On to `CN1N=C(C(C)(C)C)CC1=O`, for which the Potency result is “inactive”. Regarding `Cn1c(CCN2CCCCC2)nc2cc(NS(=O)(=O)c3ccc(Cl)cc3)ccc21`, the total fluorescence change, positive = fluorescent is 13% [at 0.0112 µM]. Regarding `Cn1c(=O)[nH]c2nnc(-c3ccc(Cl)c(Cl)c3)nc2c1=O`, the Potency result is “inactive”.
